Measurements reported in PubChem BioAssay AID1625 (Sanford-Burnham Center for Chemical Genomics, 2009).
Among all 190,000 compounds or so, about 570 (0.3%) were called active.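 How the source made its calls: active means z-score above 3 at 5 µM with at least 500 cells counted in the well; inconclusive means wells under 500 cells, flagged as cytotoxic or low count; inactive means the rest.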 For the sample, actives were picked, then their nearest neighbours and some compounds at random.

experiment: insulin promoter activators in MIN6 cells, imaging, high-content screening, mouse beta cells (AID 1625); conditions: MIN6 insulin promoter-GFP reporter, at 5 µM; cell count: measured here: cytotoxicity, nuclei count; z-score: stronger effect = higher value;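 on cell count: total cells summed across four imaged fields per well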

Row | SMILES | cell count | z-score
1 | CCc1cccc(CC)c1NC(=S)Nc1ccc2cn[nH]c2c1 | 1180 cells | -0.06 (inactive)
2 | CC1(C)CC(=O)C(C=NCCC2=CCCCC2)=C(O)C1 | 1030 cells | 0.42 (inactive)
3 | NNC(=O)c1oc2nc(-c3ccccc3)cc(-c3ccco3)c2c1N | 1010 cells | 1.58 (inactive)
4 | CC1Cc2ccccc2N1S(=O)(=O)c1ccc(Cl)nc1 (stereo not given) | 1130 cells | 0.1 (inactive)
5 | COC(=O)c1cc(C)sc1NC(=O)CC1Nc2ccccc2NC1=O (stereo not given) | 1110 cells | 2.17 (inactive)
6 | O=C(Cc1cccc2ccccc12)NCCC1=CCCCC1 | 1280 cells | -0.27 (inactive)
7 | O=S(=O)(NC(=S)Nc1ccccc1)c1ccc(F)cc1 | 1080 cells | -0.63 (inactive)
8 | CCOC(=O)C1=C(CN2CCCCCC2)NC(=O)NC1c1cccc([N+](=O)[O-])c1 (stereo not given) | 1200 cells | 0.23 (inactive)
9 | COC(=O)c1sccc1NC(=O)c1cc(OC)c(OC)c(OC)c1 | 1440 cells | 3.71 (active)
10 | O=C(CSc1nnc(-c2ccc(NS(=O)(=O)c3ccccc3)cc2)o1)NCC1CCCO1 (stereo not given) | 1210 cells | 0.05 (inactive)
11 | COc1cc2c(C(=O)N3CCN(C)CC3)c(CSc3ccccc3)n(C)c2cc1Br | 1290 cells | -0.8 (inactive)
12 | Oc1ccc(/C=N/Nc2nc(-c3ccccc3F)nc3ccccc23)c(O)c1 | 1070 cells | 3.69 (active)
13 | CC(=O)Nc1ccc(CC#N)cc1 | 1210 cells | -0.63 (inactive)
14 | CC(=O)c1ccc(-c2ccc(Cn3c(C)nc4cc(N)c(C)nc43)cc2)cc1 | 1520 cells | 0.28 (inactive)
15 | N#C/C(=C/c1ccc(-c2ccccc2[N+](=O)[O-])o1)C(=O)NCCN1CCCCC1 | 1040 cells | 0.44 (inactive)
16 | O=C1N(c2ccccc2)C(=Nc2ccccc2)SC12CC2 | 1070 cells | -0.2 (inactive)
17 | CCCN(CCC)CC(O)COc1ccccc1C(=O)Nc1ccccc1 (stereo not given) | 1020 cells | -0.54 (inactive)
18 | CN(C)/C=C1/Nc2ccccc2C1=O | 636 cells | 4.71 (active)
19 | Cc1cc(C(=O)N/N=C/c2ccc(N3CCOCC3)cc2)c(C)o1 | 987 cells | 0.32 (inactive)
20 | CCOc1ccc(-n2cnc3c(=O)[nH]c(N)nc32)cc1 | 1510 cells | -0.16 (inactive)
21 | CCCCOc1ccc(CON(C(C)=O)C(C)=O)cc1Cl | 1140 cells | -0.26 (inactive)
22 | CC(C)c1nc(SCC(=O)NC(=O)NC(C)(C)C)n[nH]1 | 976 cells | -0.03 (inactive)

Row | SMILES | cell count | z-score
23 | COCCNC(=O)c1onc(CSc2cccc(C)c2)c1C(=O)O | 1620 cells | 3.82 (active)
24 | O=C(NCc1ccc(F)cc1)C1CCC(CNc2c(N3CCOCC3)c(=O)c2=O)CC1 (stereo not given) | 1000 cells | -0.88 (inactive)
25 | CCc1ccc(S(=O)(=O)Nc2ccc(C)c(NS(C)(=O)=O)c2)cc1 | 1030 cells | 0.6 (inactive)
26 | CCc1ccc(NC(=O)N[C@H](C(=O)O)C(C)CC)cc1 (stereo not given in full) | 978 cells | 0.03 (inactive)
27 | Cc1nc(Cl)c(C#N)c2c1CCCC2 | 1110 cells | 0.33 (inactive)
28 | O=C(Nc1ccccc1)O/N=C1/CCCc2occc21 | 985 cells | -0.24 (inactive)
29 | Cc1nc2ccccc2nc1N/N=C/c1ccc(O)cc1O | 1210 cells | -3.3 (inactive)
30 | Cc1ccc(-c2nnn(CC(=O)N(CCO)C(C(=O)NC(C)(C)C)c3ccncc3)n2)cc1 (stereo not given) | 1330 cells | -0.54 (inactive)
31 | O=C(Cc1cccs1)Nc1nnc(C2CC2)s1 | 1650 cells | 1.57 (inactive)
32 | O=C(Cn1c(N2CCN(C/C=C/c3ccccc3)CC2)nc2ccccc21)c1ccccc1 | 1150 cells | -0.35 (inactive)
33 | Cc1nc2c(c(=O)n1Cc1ccco1)c1nc3ccccc3nc1n2Cc1ccccc1 | 1260 cells | -1.6 (inactive)
34 | Cc1nc(COc2cccc(Cl)c2)sc1C(=O)/C=C/N(C)C | 1040 cells | 0.55 (inactive)
35 | CC(=O)Nc1ccc(NC(=O)COc2ccc(S(=O)(=O)NC(C)c3ccccc3)cc2)cc1 (stereo not given) | 1520 cells | -0.4 (inactive)
36 | COc1cc(SC)ccc1C(=O)Nc1cc(C)ccn1 | 1210 cells | 0 (inactive)
37 | CCCCN(CCCC)CC(O)Cn1c2ccccc2c(=O)c2ccccc21 (stereo not given) | 1110 cells | -0.27 (inactive)
38 | CCOC(=O)C1=C(N)N2C(=O)C(C)SC2=C(C(=O)OCC)C1c1cc(OC)c(OC)c(OC)c1 (stereo not given) | 1120 cells | -0.67 (inactive)
39 | O=C(Cc1nn[nH]n1)NCCC1=CCCCC1 | 1260 cells | -0.63 (inactive)
40 | Cc1cccc2cc3c(N)c(C(=O)N4CCCc5ccccc54)sc3nc12 | 725 cells | 6.25 (active)
41 | Cc1cc2nc(C(F)(F)F)cc(-c3cccs3)n2n1 | 1200 cells | -0.13 (inactive)
42 | O=C(COC(=O)CNC(=O)c1ccco1)Nc1ccc(F)cc1 | 1320 cells | -0.26 (inactive)
43 | CCOC(=O)C1=NN(c2ccc(Cl)cc2)/C(=C/C2=NCCc3cc(OC)c(OC)cc32)S1 | 1380 cells | 0.35 (inactive)
44 | COc1ccc([N+](=O)[O-])cc1N(CC(O)CN(CC(C)C)CC(C)C)S(=O)(=O)c1ccc(C)cc1 (stereo not given) | 984 cells | 0.3 (inactive)

Row | SMILES | cell count | z-score
45 | Cc1ccc(CNC(=O)C2CC(=O)N(C3CCCCCCC3)C2)cc1 (stereo not given) | 1550 cells | -0.31 (inactive)
46 | O=[N+]([O-])c1ccccc1NCc1ccccc1Cl | 1120 cells | 0.76 (inactive)
47 | Cc1nn(-c2ccccc2)c(C)c1NC(=O)CCl | 1030 cells | 3.88 (active)
48 | Cc1ccc(C(=O)NC(=S)NCc2cccnc2)cc1 | 1660 cells | 1.63 (inactive)
49 | CS(=O)(=O)c1ccc2nnn(OCC(=O)Nc3cccc(C#N)c3)c2c1 | 1340 cells | -0.14 (inactive)
50 | O=C(Nc1nnc(SCc2c(Cl)cccc2Cl)s1)c1cccc([N+](=O)[O-])c1 | 1070 cells | 0.41 (inactive)
51 | O=c1c(-c2ccc(Cl)cc2)[n+]([O-])c2ccccc2n1OCc1nc2ccccc2[nH]1 | 1200 cells | -1.15 (inactive)
52 | Cc1ccc(-n2[nH]c(C)c(/C=N/NC(=O)c3cccc([N+](=O)[O-])c3)c2=O)cc1C | 1370 cells | 0.35 (inactive)
53 | Cc1ccc(C(=O)N/C(=C/c2cccs2)C(=O)N2CCCCC2)cc1 | 1270 cells | 0.22 (inactive)
54 | Cc1nn(-c2ccccc2)c(C)c1NC(=O)COc1ccc(Cl)cc1Cl | 1470 cells | 1.23 (inactive)
55 | CC(C)NC(=O)/C(C#N)=C\c1ccc(N(C)C)c(Br)c1 | 1460 cells | 0.33 (inactive)
56 | Cc1ccc(NC(=S)N2CCCC(c3ccccc3)=N2)cc1 | 1540 cells | -0.41 (inactive)
57 | Cc1cc(C)c2[nH]c(=O)c(CN(Cc3ccccc3)C(=S)NCCCN(C)C)cc2c1 | 1260 cells | -0.25 (inactive)
58 | CN1CCN(C(=O)/C(=C\c2cccs2)NC(=O)c2cccs2)CC1 | 1240 cells | 6.06 (active)
59 | O=C(COC(=O)/C=C/c1ccc2c(c1)OCO2)NC1CCS(=O)(=O)C1 (stereo not given) | 933 cells | -0.06 (inactive)
60 | COC(=O)c1sccc1NC(=O)COc1ccc(Cl)cc1 | 2220 cells | -0.38 (inactive)
61 | Cc1ccc(OCC(=O)Nc2nnc(-c3ccco3)s2)cc1 | 1050 cells | -0.23 (inactive)
62 | COc1ccc(NS(=O)(=O)c2ccc(Oc3c(C#N)cccc3C#N)cc2)cc1 | 558 cells | -2.43 (inactive)
63 | CC(C)(C)c1ccc(CCC2OCC(CN3CCOCC3)O2)cc1 (stereo not given) | 1070 cells | -0.91 (inactive)
64 | O=C(NCCc1csc(-c2ccccc2)n1)c1ccccc1F | 879 cells | 4.15 (active)
65 | O=C(NCCc1ccccn1)c1cccnc1Oc1ccc(Cl)cc1 | 1560 cells | -0.11 (inactive)
66 | N#C/C(=C\N1CCOCC1)S(=O)(=O)c1ccc(Cl)cc1 | 930 cells | -0.15 (inactive)

Row | SMILES | cell count | z-score
67 | c1ccc2[nH]c(NCCN3CCOCC3)nc2c1 | 1180 cells | 0.66 (inactive)
68 | O=c1c([N+](=O)[O-])cccn1Cc1ccc(F)cc1Cl | 1280 cells | 3.36 (active)
69 | Cc1nn(CC2CC2)c(=O)n1N(C)c1ncc(C(F)(F)F)cc1Cl | 1660 cells | -0.16 (inactive)
70 | CNC(=S)NNC(=O)c1oc2nc(-c3ccccc3)cc(-c3ccco3)c2c1N | 871 cells | 3.41 (active)
71 | CCOc1ccc(NC(=S)N2CCC(N(C)CC3CCCO3)CC2)cc1 (stereo not given) | 1410 cells | 3.59 (active)
72 | O=C(CCCN1C(=O)/C(=C\c2ccccc2)SC1=S)Nc1ccccc1O | 1110 cells | -1.05 (inactive)
73 | CCOC(=O)CN(C(=O)COc1nc(-c2ccccc2)cc(C)c1C#N)c1ccc(F)cc1 | 1080 cells | -0.04 (inactive)
74 | COc1ccc(Cc2nnc(NC(=O)Cc3cccs3)s2)cc1 | 1270 cells | 3.48 (active)
75 | COc1ccc(C(=O)C2CCCN(C(=O)c3cc4nc(C)cc(C)n4n3)C2)cc1F (stereo not given) | 1470 cells | -0.02 (inactive)
76 | CNC(=S)NNC(=O)c1cccn(Cc2ccccc2)c1=O | 1390 cells | -0.17 (inactive)
77 | Cc1cccc(N(C)C(=O)c2cc3c(=O)[nH]c4ccc(C)cc4c3s2)c1 | 642 cells | -0.64 (inactive)
78 | COc1ccc(N2C(=O)C(Cc3ccccc3)NC2=S)cc1 (stereo not given) | 1180 cells | 0.5 (inactive)
79 | CCOc1ccc(NS(=O)(=O)c2cc(C)c(C)cc2C)cc1 | 1460 cells | 0.61 (inactive)
80 | O=C(CN1CCN(Cc2ccccc2)CC1)NC(c1ccccc1)c1ccccc1 | 847 cells | 0.25 (inactive)
81 | O=C(CNC(=O)c1ccco1)OCC(=O)c1ccccc1 | 1220 cells | 4.35 (active)
82 | O=C1CCCCC1C(=O)c1ccccc1 (stereo not given) | 991 cells | -0.12 (inactive)
83 | COc1ccc(OC)c(CNC(=O)c2cc(=O)[nH]c3ccc(S(=O)(=O)N4CCCC4)cc23)c1 | 1540 cells | -0.29 (inactive)
84 | COC(=O)c1scc(S(=O)(=O)C(C)(C)C)c1-n1cccc1 | 1430 cells | 0.89 (inactive)
85 | O=C(Nc1ccc2c(c1)OCCO2)C1CCCN(c2ncccn2)C1 (stereo not given) | 1560 cells | -0.18 (inactive)
